# Results reported in ChEMBL document CHEMBL4513216, “Probing the Open Global Health Chemical Diversity Library for Multistage-Active Starting Points for Next-Generation Antimalarials” (ACS Infect Dis, 2020).
# Hit rate of the full screen: of about 69,000 compounds, about 8,600 (12%) showed an effect of 50% or more. The sample holds strong results, similar compounds and a random draw of the others, so the mix is not that of the screen.
# Tested on: Plasmodium berghei
# Experiment: Screen against P. berghei liver stage (PbLuc), transformed with Luciferase, at 10uM
# Assay type: functional, HepG2
# Details: tested at 10 uM
row,Structure (SMILES),INHIBITION [%]
1,Clc1ccc(CN(CCN2CCOCC2)Cc2cccnc2)c(Cl)c1,-49.4
2,CCC(C)[C@H](NC(=O)c1ccc(F)cc1-n1cnnn1)C(=O)OC (some centres not stated),51.3
3,CCOc1ccccc1CC(=O)N1C[C@@H](C(=O)O)[C@H](C2CC2)C1,2.66
4,CCN1CCc2[nH]nc(C(=O)N3CCCC3C)c2C1 (configuration not stated),-65.2
5,CCC(C)[C@H](NC(=O)c1cc(Br)ccc1-n1cnnn1)C(=O)OC (some centres not stated),34.7
6,Cc1nn(C)cc1-c1ccnc(N(C)Cc2ccon2)n1,49.6
7,CC(C(=O)NCC1CCN(c2ccncc2)CC1)S(C)(=O)=O (configuration not stated),-7.94
8,CCOC(=O)[C@]12CCCN(Cc3nccs3)C[C@H]1CN(CC(C)C)C2,-13
9,Cc1nn(C)cc1-c1ccnc(N(C)Cc2ccoc2)n1,51.8
10,COc1ccccc1C(O)CNC(=O)NCc1cc[nH]n1 (configuration not stated),26.4
11,COc1c(NS(=O)(=O)c2ccc(F)c(C)c2)c(C)nn1C,29.6
12,NCC1CCC(c2c(C(=O)NCCO)sc3ccccc23)CC1 (configuration not stated),-11.4
13,COc1cc(CNc2cc(-c3nncn3C)ccn2)cc(OC)c1OC,53.4
14,Cc1nnc2n1CCN(C(=O)c1cc(C)n(-c3ccccc3)c1C)C2,44.3
15,Cc1nc2cc(C(=O)N(CCC#N)CC3CCCO3)ccc2[nH]1 (configuration not stated),-0.371
16,COCCNC(=O)[C@H]1CN(Cc2sccc2C)C[C@H]2OCC[C@@H]12,-4.88
17,CCC(CNC(=O)Nc1cnn(CC)c1)N1CCCC1 (configuration not stated),39.5
18,COc1ccc(F)cc1-c1ccccc1CC1CNCCNC1=O (configuration not stated),23.595
19,CC(C)CCN1CCC2(CCCN(c3nncs3)C2)C1 (configuration not stated),4.1
20,CC1CN(Cc2ccc(C#N)cc2F)CCN1Cc1nccn1C (configuration not stated),11.433
21,O=C(C1CCOCC1)N1CCO[C@H]2[C@H](Oc3cccnc3)CC[C@@H]21,10
22,O=C(c1cc(C2CCCCN2CCO)n[nH]1)N1CCOCC1 (configuration not stated),-0.902
23,Cc1ccccc1S(=O)(=O)N1CCc2c(ncnc2N(C)C)C1,66.1
24,COCC(=O)N1CCc2ccc(=O)n(CC3CC3)c2CC1,-13.2

row,Structure (SMILES),INHIBITION [%]
1,Cc1noc(C)c1CCC(=O)N1CCCN(CC(N)=O)CC1,37.95
2,O=C(c1nn(-c2ccccc2F)cc1O)N1CCCSCC1,-21.7
3,Fc1ccccc1Cc1noc(CN2CCC(N3CCSCC3)CC2)n1,75.2
4,Cc1nc(CN2CCOC(Cn3cccn3)C2)no1 (configuration not stated),4.71
5,CN1CC(=O)N(C2CCNCC2)Cc2c(NC3CCC3)ncnc21,-13
6,COc1ccc(OCCNCCn2cccn2)cc1,0.932
7,Cc1nn(CCNC(=O)c2cc(C3CC3)[nH]n2)c(C)c1Cl,-28
8,CN(C)c1ncnc2c1CCN(S(=O)(=O)c1cccc(Cl)c1Cl)C2,42.7
9,CS(=O)(=O)N1CCO[C@@H]2CN(C(=O)c3ccnnc3)C[C@@H]2C1,17.6
10,Cc1cnn(CCNCc2nc(COc3ccc(F)cc3)no2)c1,19.3
11,O=C(CCn1cncn1)NCC1CCS(=O)(=O)C1 (configuration not stated),84.2
12,CS(=O)(=O)c1ncc(CN2CCCC(C(N)=O)C2)n1CC1CCCCC1 (configuration not stated),0.734
13,O=C(CCn1cncn1)NCC(c1ccco1)N1CCCC1 (configuration not stated),-49.5
14,COC(=O)CC1CSCCN1C(=O)CCc1c(C)nn(C)c1C (configuration not stated),19.8
15,Cc1nc[nH]c1CNC1CC(=O)N(CCc2cccc(Cl)c2)C1 (configuration not stated),53.9
16,N#CC1(c2ccccc2)CCN(C(=O)C2CCCN(C(N)=O)C2)CC1 (configuration not stated),30.5
17,COCCN(Cc1cnn(C)c1)C(=O)C1CCN(C2CCCCC2)CC1,36.7
18,CN1CC2(CCN(C(=O)c3cccnc3)CC2)c2cccc(F)c21,31.5
19,c1ccc(CCc2noc(CN3CCC(N4CCSCC4)CC3)n2)cc1,7.97
20,COC[C@@H]1CCCN1C(=O)CCc1c(C)nn(C)c1C,8.7
21,C=C(C)CN1CCCC1c1nc(Cc2ccc(F)cc2)no1 (configuration not stated),61.1
22,O=C(c1cnc2ccc(F)cc2c1NCc1ccco1)N1CCCCC1,-6.73
23,OCC1(Cc2ccccc2F)CCCN(c2ccc3ccccc3n2)C1 (configuration not stated),89.9
24,O=C(c1cncc(F)c1)N1CCC(c2ncc[nH]2)CC1,31.2

row,Structure (SMILES),INHIBITION [%]
1,CC(C)C1CCC(N2CCN(CCS(C)(=O)=O)CC2)CC1 (configuration not stated),32.9
2,Cc1cc(N2CCOC(c3ccccn3)C2)nc(N)n1 (configuration not stated),2.6925
3,CCOC(=O)c1nc(CC(=O)Nc2ccc3cc[nH]c3c2)no1,3.19
4,O=C1COC2(CCN(C(=O)c3ccoc3)CC2)CN1Cc1ccccn1,-33.9
5,CC[S+](CC)[c-]1c(=O)[nH]c(=O)n(CCc2ccc(F)cc2)c1=O,-17.6
6,CCCS(=O)(=O)CC(=O)N1CCCC1c1noc(C2CC2)n1 (configuration not stated),97.2
7,O=C(Nc1ccc(Cn2cccn2)cc1)N1CCC2(CC1)OCCO2,41
8,Cc1cc(NC(=O)C2CCCN(C(=O)NCC(C)C)C2)ccn1 (configuration not stated),-15.8
9,c1csc(CNCC2COCc3c(-c4ccoc4)nnn3C2)n1 (configuration not stated),13.1
10,COCC(=O)NCc1ccc(-c2ncncc2C(=O)N(C)C)cc1,26.15
11,O=C(c1ccco1)N1CCC(n2cc(-c3ccsc3)nn2)CC1,31.2
12,COCCn1c2c(ccc1=O)CCN(Cc1ccoc1)CC2,25.1
13,COc1cc(N2CCCC(CO)(Cc3ccccc3F)C2)ncn1 (configuration not stated),84.9
14,Cc1cc(C2CCCN(Cc3nc(Cc4ccccc4)no3)C2)n[nH]1 (configuration not stated),79.7
15,Cc1cc2c(cc1C)OC(C(=O)NCCNC(=O)C1CCCC1)C2 (configuration not stated),-35.1
16,CC(C)(C)OCCN1CCCC1c1nc(Cc2ccc(F)cc2)no1 (configuration not stated),10.6
17,Nc1cc(N2CCCC(Cc3ccc(F)cc3F)(C(=O)O)C2)ncn1 (configuration not stated),34.4
18,CCOC1Sc2nnc(C)n2N=C1c1ccc(Br)cc1 (configuration not stated),18.2
19,COc1ccc(CN(C)c2nccc(-c3cn(C)nc3C)n2)cc1,-7.76
20,O=C(CN1CCCC1c1nc(Cc2ccc(F)cc2)no1)NC1CC1 (configuration not stated),62
21,O=C(NCc1ccon1)N1CCC(n2ccc(C(F)(F)F)n2)CC1,1.2
22,COC[C@@]12CC[C@@H](N3CCOCC3)C[C@H]1CCN(c1ncccc1C)C2,45.8
23,Cc1cccc(OCC(O)CN2CCC(Cn3cccn3)CC2)c1 (configuration not stated),47.1
24,O=C(CSCC1CC1)N1CCC2(CCCN(C3CCOCC3)C2=O)C1 (configuration not stated),1.48
